Measured values taken from PubChem BioAssay AID588335 (The Scripps Research Institute Molecular Screening Center, 2011).
Out of some 360,000 compounds screened, about 4,500 (1.2%) were called active. The full list was thinned out, with actives kept by preference. Values without a mark were called inactive. Rule as the data show it: active = inhibition above about 30%; inactive = the rest.

Assay: inhibition of GDH and TPI enzymes – biochemical, absorbance, full deck, artefact control for M. tuberculosis FBA inhibitor project, primary screen (AID 588335);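 also: 0% = DMSO wells and 100% = wells lacking the enzyme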
Settings: GDH-TPI coupled enzyme counterscreen, NADH absorbance; at 4.8 µM; stronger effect = higher value

Compared with `COc1ccc(-c2noc(C(C)NS(=O)(=O)c3ccc(NC(C)=O)cc3)n2)cc1` (stereo not drawn), `Cc1ccc(C(=O)/C=C/Nc2ccc(S(=O)(=O)Nc3onc(C)c3C)cc2)cc1` is higher in inhibition: -8.81% for the first, 21.6% for the second.

First: Brc1ccc(CN2CC[C@H]3C=CCc4cccc(c43)C2)cc1
Second: COc1ccc([C@H]2CC(=O)C=C(c3ccc(C)cc3)C2)cc1
The inhibition of the first is lower: 6.9% for the first, 13.4% for the second.

Going from `CC(=O)N1CCOc2ccc(S(=O)(=O)N3CCN(c4cccc(C(F)(F)F)c4)CC3)cc21` to `CCOc1cc(/C=N/NC(=O)c2cccc(S(=O)(=O)N3CCOCC3)c2)ccc1OCC(=O)N(C)C`, the inhibition rises from 6.9% to 26.9%.

First: O=C(Cn1nnc(-c2ccccc2)n1)N/N=C/c1ccc(-c2ccc(Cl)cc2)o1
Second: CC(NC(=O)C(=O)N/N=C/c1ccc(Cl)cc1)c1ccccc1 (stereo not drawn)
The inhibition of the first is higher: 11.2% for the first, -6.35% for the second.

Going from `O=C(N/N=C\c1ccc(-c2ccc(Cl)c(Cl)c2)o1)C(=O)N1CCCC1` to `O=C(N/N=C/c1ccoc1)c1ccc(Cl)cc1Cl`, the inhibition falls from 14.3% to -4.38%.

Compared with `CCC1Sc2ccc(S(=O)(=O)CCC(=O)NCc3cccs3)cc2NC1=O` (stereo not drawn), `CCCCC(=O)N(C)c1c(CC)nc2c(OCc3ccc(S(C)(=O)=O)cc3)cccn12` is lower in inhibition: 10% for the first, 8.04% for the second.

First: Cc1cc(C(=O)N2CCCC2(C)C(=O)O)c(C)o1 (stereo not drawn)
Second: O=C(OCC(=O)N1CCCCCC1)c1cnc(Cl)c(Cl)c1
The inhibition of the first is higher: -1.83% for the first, -4.78% for the second.

First: COc1cc(/C=N/NC(=O)c2cccnc2)ccc1OC(=O)c1cccc(Br)c1
Second: COc1ccc(NC(=O)CCCNC(=O)Cn2cnc3sc4c(c3c2=O)CCCC4)cc1OC
The inhibition of the first is higher: 7.96% for the first, 4.67% for the second.

Going from `COc1ccc(C2CC(=O)Oc3ccc(C(C)(C)C)cc32)cc1` (stereo not drawn) to `COc1ccc([C@H]2CC(=O)C=C(/C=C/c3ccc(Cl)cc3)C2)cc1`, the inhibition falls from 10.2% to 2.59%.

Going from `CN(C)Cc1ccc(F)cc1Sc1cc(Cl)ccc1Cl` to `Cc1noc(NS(=O)(=O)c2ccc(NC(=O)C34CCC(CC3)C4)cc2)c1C`, the inhibition falls from 6.23% to -6.12%.

Going from `OCCNc1nc2ccccc2n1-c1ncnc2sc3c(c12)CCC3` to `Cc1nnc(NC(=O)CCC(=O)N2CCC(C)CC2)s1`, the inhibition falls from 7.12% to -8.68%.

For `COC(=O)N/N=C/c1ccc(-c2ccc(Cl)c(Cl)c2)o1`, the inhibition was 31.5% (active).
With `CSc1ccc(/C=N/NC(=O)c2cccc(Cl)c2)cc1` the inhibition was 31.8% (active).
With `Cn1c(=O)n(C)c2cc(/C=N/NC(=O)c3cccc(Br)c3)ccc21` the inhibition was 31.9% (active).
With `COc1ccc([C@H]2CC(=O)C=C(/C=C/c3ccccc3)C2)cc1` the inhibition was 37.2% (active).
In the case of `COc1ccc(/C=N/Nc2ncnc3sc4c(c23)CCCC4)cc1O`, the inhibition is reported as 34.2% (active).
For `Cc1noc(NS(=O)(=O)c2ccc(N/C=C/C(=O)c3ccccc3)cc2)c1C`, the inhibition was 32.3% (active).
